# According to the supplement of paper PMC6124720:
# Values without a mark were called inactive.
# Test system: Pseudogymnoascus destructans 20631-21
# Experiment: growth activity index (DuctApe, 0 = no growth, 9 = maximal growth) (index 0-9); higher = more fungal growth (less inhibition), active = 0 or less; extreme values may be limits of the assay
# Settings: concentration level (1-4, increasing; Biolog proprietary): 4; temperature: 13 °C; YPD
# 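Note: biolog Phenotype Microarray plates PM21–25, OD595 followed daily over 11 days, growth curves converted to index, mean of two independent experiments.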
row,SMILES,growth activity index
1,[Na+].[Na+].[O]=[Cr](=[O])([O-])[O][Cr](=[O])(=[O])[O-] [Sodium Dichromate] (Biolog plate: PM21),4.25
2,CCCCC(C#N)(Cn1cncn1)c1ccc(Cl)cc1 (centres undefined) [Myclobutanil] (Biolog plate: PM22),0 (active)
3,[N-]=[N+]=CC(=O)OC[C@H](N)C(=O)O [Azaserine] (Biolog plate: PM22),4.67
4,[K+].[K+].[O]=[Cr](=[O])([O-])[O-] [Potassium Chromate] (Biolog plate: PM24),4.33
5,O=[As][O-].[Na+] [Sodium Arsenite] (Biolog plate: PM23),5
6,Nc1ccncc1 [4-Aminopyridine] (Biolog plate: PM25),1.33
7,N#CO [Sodium Cyanate] (Biolog plate: PM23),4.67
8,O=[Se](=O)([O-])[O-].[Na+].[Na+] [Sodium Selenate] (Biolog plate: PM23),3
9,O=[As]([O-])([O-])[O-].[Na+].[Na+].[Na+] [Sodium Arsenate] (Biolog plate: PM22),2
10,[O-][I+3]([O-])([O-])O [Sodium metaperiodate] (Biolog plate: PM23),5
11,[Cl][Cd][Cl] [Cadmium Chloride] (Biolog plate: PM23),0 (active)
12,N.N.[Cl][Pt][Cl] [Cisplatin] (Biolog plate: PM24),4
13,CCCCCCCCCCCCCCCC[n+]1ccccc1 [Cetylpyridinium chloride] (Biolog plate: PM21),0 (active)
14,CNC1CC(N)C(O)C(OC2OC(CO)C(O)C3OC4(OC(C(N)CO)C(O)C(O)C4O)OC23)C1O (centres undefined) [Hygromycin B] (Biolog plate: PM25),0 (active)
